Values joined by “and” are separate entries in the source; they are usually repeats but may differ in a detail not shown here. Equal values may be shown once. About 2,000 (36%) of roughly 5,500 compounds were called active. About 18% were inconclusive and are not listed. Cut-off read from the data, not from the text of the source: active = normalized growth mostly below about 0.91 (no sharp cut-off); inconclusive = no clear call, values can overlap the other calls; inactive = mostly above about 0.92. The list shows a part of the results.
Experiment: chemical genetic growth profiling, strain panel (AID 1159580);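 note: tested at 20 µM; growth read once vehicle control cultures reached saturation at 30 °C; 1 = growth at the plate median or of vehicle wells; lower values mean less growth of the strain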
Conditions: S. cerevisiae deletion strains, growth OD

Measured: normalized growth

C[C@H]1[C@H](C)CC[C@]2(CO)CC[C@]3(C)C(=CCC4[C@@]5(C)CC[C@H](O)C(C)(C)C5CC[C@]43C)[C@H]12 (some centres not stated)
inactive: locus YAL021C, strain ccr4, active compounds read low 1.02 | locus YAL026C, strain drs2, active compounds read low 0.981 | locus YAL030W, strain snc1, active compounds read low 0.997 | locus YBL061C, strain skt5, active compounds read low 0.994 | locus YBR009C, strain hhf1, active compounds read low 1.01 | locus YBR021W, strain FUR4, active compounds read low 1.01 | locus YBR023C, strain chs3, active compounds read low 0.995 | locus YBR171W, strain sec66, active compounds read low 0.989 | locus YBR229C, strain ROT2, active compounds read low 1.02 | locus YBR231C, strain swc5, active compounds read low 0.996 | locus YBR279W, strain paf1, active compounds read low 0.991 | locus YCL011C, strain gbp2, active compounds read low 0.994 | locus YCL016C, strain dcc1, active compounds read low 1.01 | locus YCL029C, strain bik1, active compounds read low 1.06 | locus YCL061C, strain MRC1, active compounds read low 1 | locus YCL069W, strain vba3, active compounds read low 0.998 | locus YCR088W, strain abp1, active compounds read low 0.995 | locus YDL005C, strain med2, active compounds read low 0.986 | locus YDL035C, strain GPR1, active compounds read low 0.994 | locus YDL040C, strain nat1, active compounds read low 0.996 | locus YDL074C, strain BRE1, active compounds read low 1.03 | locus YDL101C, strain DUN1, active compounds read low 1.02 | locus YDL134C, strain PPH21, active compounds read low 0.999 | locus YDL185W, strain tfp1, active compounds read low 1.03 | locus YDL192W, strain arf1, active compounds read low 1.04 | locus YDR001C, strain nth1, active compounds read low 1 | locus YDR069C, strain doa4, active compounds read low 0.988 | locus YDR101C, strain arx1, active compounds read low 1.01 | locus YDR137W, strain rgp1, active compounds read low 0.996 | locus YDR159W, strain sac3, active compounds read low 1.01 | locus YDR162C, strain NBP2, active compounds read low 1.01 | locus YDR195W, strain ref2 0.992 | locus YDR297W, strain sur2, active compounds read low 1.01 | locus YDR318W, strain mcm21, active compounds read low 1.02 | locus YDR334W, strain swr1, active compounds read low 0.992 | locus YDR335W, strain msn5, active compounds read low 0.999 | locus YDR388W, active compounds read low 1.02 | locus YDR392W, strain spt3, active compounds read low 1.03 | locus YDR502C, strain sam2, active compounds read low 0.998 | locus YEL003W, strain gim4, active compounds read low 1 | locus YEL037C, strain rad23, active compounds read low 0.981 | locus YEL061C, strain CIN8 (second series), active compounds read low 0.972 | locus YEL061C, strain CIN8, active compounds read low 1.01 | locus YER015W, strain faa2, active compounds read low 1 | locus YER016W, strain bim1, active compounds read low 0.988 | locus YER110C, active compounds read low 1.03 | locus YER111C, strain swi4, active compounds read low 1.01 | locus YER155C, strain BEM2 (second series), active compounds read low 0.995 | locus YER155C, strain BEM2, active compounds read low 1.02 | locus YER167W, strain BCK2, active compounds read low 0.994 | locus YFR010W, strain ubp6, active compounds read low 0.987 | locus YGL078C, strain dbp3, active compounds read low 1.01 | locus YGL086W, strain mad1, active compounds read low 1.01 | locus YGL167C, strain pmr1, active compounds read low 0.996 | locus YGL173C, strain kem1, active compounds read low 1 | locus YGL227W, strain vid30, active compounds read low 0.999 | locus YGL240W, strain doc1, active compounds read low 0.975 | locus YGL248W, strain PDE1, active compounds read low 1.01 | locus YGL253W, strain hxk2, active compounds read low 0.995 | locus YGR135W, strain pre9, active compounds read low 1.01 | locus YGR252W, strain gcn5, active compounds read low 1.02 | locus YHR013C, strain ard1, active compounds read low 0.982 | locus YHR027C, strain rpn1, active compounds read low 1 | locus YHR030C, strain SLT2, active compounds read low 1.01 and 1.03 | locus YHR079C, strain IRE1 (second series), active compounds read low 1.02 | locus YHR079C, strain IRE1, active compounds read low 1.04 | locus YHR094C, strain hxt1, active compounds read low 1.03 | locus YHR129C, strain ARP1, active compounds read low 1.02 | locus YHR142W, strain chs7, active compounds read low 1.01 | locus YHR200W, strain rpn10, active compounds read low 1.01 | locus YIL066C, strain RNR3, active compounds read low 1.01 | locus YIL073C, strain SPO22, active compounds read low 1.05 | locus YIL125W, strain kgd1, active compounds read low 1.03 | locus YIR030C, strain dcg1, active compounds read low 1.02 | locus YJL092W, strain hpr5, active compounds read low 0.995 | locus YJL095W, strain BCK1 (second series), active compounds read low 1.01 | locus YJL095W, strain BCK1, active compounds read low 1.02 and 0.984 | locus YJL115W, strain asf1, active compounds read low 0.991 | locus YJL129C, strain trk1, active compounds read low 1 | locus YJL134W, strain LCB3, active compounds read low 1.01 | locus YJL154C, strain vps35, active compounds read low 0.986 | locus YJL164C, strain tpk1, active compounds read low 1.01 | locus YJL166W, strain qcr8, active compounds read low 0.994 | locus YJL168C, strain set2, active compounds read low 1.02 | locus YJL187C, strain SWE1 (second series), active compounds read low 1.02 | locus YJR043C, strain POL32, active compounds read low 1 | locus YJR066W, strain TOR1, active compounds read low 0.997

Reference: PubChem BioAssay AID1159580 (chemical genetic matrix, 2015)
